# Experimental data: PubChem BioAssay AID995 (National Center for Advancing Translational Sciences (NCATS), 2007)
# The whole screen tested about 72,000 compounds, of which about 710 (0.99%) were called active. Another 7% or so got no clear call; they are omitted. Shown is part of a subset that was picked to be rich in actives. Unmarked numbers belong to inactive results. Calls come from the whole dose curve; as a rule, active = well fitted inhibition curve with a large enough effect; inconclusive = small, poorly fitted or top-dose-only effect; inactive = no such curve, though single readings can be large or run the other way.
# Assay: qHTS Assay for Inhibitors of the ERK Signaling Pathway using a Homogeneous Screening Assay; note: nearly all actives have a fitted effect of over 55% in size
# Conditions: HEK293-V1b, vasopressin-stimulated pERK AlphaScreen; series mostly up to 57.5 µM; activity, negative = inhibition: at the top concentration
# Description: qHTS Assay for Inhibitors of the ERK Signaling Pathway using a Homogeneous Screening Assay; note: nearly all actives have a fitted effect of over 55% in size
# NIH Chemical Genomics Center [NCGC]
# NIH Molecular Libraries Screening Centers Network [MLSCN]
# Assay Submitter (PI): Dr. Wei Zheng, NCGC/NIH
# The Ras/extracellular-signal-regulated kinase (ERK) mitogen activated protein (MAP) kinase signaling pathway (ERK1/2 cascade) plays is a key role in transmitting signals from the cell surface to the nucleus (Nishida and Gotoh 1993; Chang and Karin, 2001). The cascade is initiated by the small G-protein Ras, which recruits Raf […], where activation occurs. Alternatively, this pathway can be activated by elevating intracellular cAMP.
# Activation of the ERK pathway is essential in increased cell division and cell survival. Sustained and constitutive activation of the ERK pathway, however, has been linked to uncontrolled cell proliferation, increased cell survival, and tumor progression. Thus, the ERK has been as an attractive target for cancer chemotherapy in the past few years (Sebolt-Leopold and Herrera, 2004). Given its physiological and pathological importance, assessment of ERK phosphorylation has been broadly performed in both basic research and drug discovery. Most assays for the measurement of ERK phosphorylation use the antibody-based detection methods, such as western blot and ELISA. These assays require multiple reagent additions with cell wash steps and are not suitable for high throughout screening.
# The current cell-based ERK phosphorylation assay was performed using AlphaScreen platform. AlphaScreen is a two bead-based proximity-dependent chemical energy transfer luminescent assay platform. The assay reagents (ERK SureFire(TM) kit) were supplied from TGR BioSciences (Australia). In the presence of specific antibodies, phosphorylated ERK will bring "donor" and "acceptor" beads to a proximity range (<200 nm), and subsequently lead a chemical luminescent reaction upon exciting donor beads with 680 nm laser. To exclude the assay-related false positives, we used a biotinylated rabbit IgG to perform counter-screen. The biotinylated antibody mimics the phosphorylated ERK1/2 for bringing streptavidin coated beads and protein-A coated beads to a proximity range for the AlphaScreen detection.
# NCGC Assay Protocol Summary:
# HEK293 cells stably expressing type-1 vasopressin receptor (V1b) were maintained in DMEM medium (Invitrogen, Carlsbad, CA) at 37C under a humidified atmosphere containing 5% CO2 and 95% air. The medium contained 10% FBS, 2 mM L-glutamine, non-essential amino acid, pyruvate and 50 U/ml penicillin and 50 ug/ml streptomycin (Invitrogen). The aliquots of frozen cells were stored at -135C and used for the compound screening. All compounds were screened as titrations from 0.6 nM to 46 uM final concentration. Vasopressin was used to stimulate the ERK phosphorylation pathway. The ERK phosphorylation in cells was determined using an AlphaScreen assay kit provided by PerkinElmer. Data were normalized to the controls for basal activity (DMSO only) and 100% activation (25 nM vasopressin). AC50 values were determined from concentration-response data modeled with the standard Hill equation.
# (1) Seed 4 ul/well of resuspended frozen HEK293 cells containing 2000 cells in white 1536-well plates for overnight with 1% FBS at 37C under a humidified atmosphere containing 5% CO2 and 95% air.
# (2) Add 23 nL compounds in DMSO solution. The final titration was 0.6 nM to 46 uM.
# (3) Incubate at 37C for 30 min.
# (4) Dispense 0.5uL vasopressin (25 nM in final)
# (5) Incubate at 37C for 5 min.
# (6) Dispense 0.5uL of 1:2 diluted 5x lysis buffer.
# (7) Incubate at 37C for 10 min.
# (8) Dispense 1.5uL of mixture of activation buffer and reaction buffer with AlphaScreen beads (streptavidin donor beads and protein-A acceptor beads, 10 ng/well for each).
# (9) Incubate at room temperature for 5 hr.
# (10) Detect the assay plate in an EnVision plate reader (PerkinElmer) using the AlphaScreen detection mode.
# […]
# % is set by controls: 0 for no effect and ±100 for the full control effect; potency is the fitted concentration of half-maximal effect.
SMILES,Potency,"activity, negative = inhibition"
CNC(C)[C@@H](O)c1ccccc1 (stereo not given in full),,4.53%
CC(C)C(N)C(=O)OCCOCn1cnc2c(=O)[nH]c(N)nc21 (stereo not given),,22.7%
CNCC[C@H](Oc1ccc(C(F)(F)F)cc1)c1ccccc1,inactive,
C[C@]12CC[C@H](O)CC1=CC[C@@H]1[C@H]2CC[C@]2(C)C(=O)CC[C@H]12,,14.5%
BrC1C(Br)C(Br)C(Br)C(Br)C1Br (stereo not given),,41.9%
N#Cc1c(Cl)c(Cl)c(Cl)c(C#N)c1Cl,2 µM (active),
COC1CC(OC2CC[C@@]3(C=O)C4CC[C@]5(C)C(C6=CC(=O)OC6)CC[C@@]5(O)C4CC[C@]3(O)C2)OC(C)C1O (stereo not given in full),,3.45%
CC(C)(Cc1c[nH]c2ccc(Cl)cc12)NCCOc1ccccc1OCC1CC1,39.8 µM (active),
CSC1=NP(=S)(SC)N(C)c2nc3n(c21)CCC3 (stereo not given),15.8 µM (active),
CN1[C@@H]2CC[C@H]1CC(NC(=O)c1nn(C)c3ccccc13)C2 (stereo not given in full),,28.8%
CN1[C@@H]2CC[C@H]1CC(OC(=O)c1cc(Cl)cc(Cl)c1)C2 (stereo not given in full),,11.3%
C[N+]1(C)C2CC(OC(=O)C(CO)c3ccccc3)CC1[C@@H]1O[C@H]21 (stereo not given in full),inactive,
O=[N+]([O-])c1ccc(Cl)c(Cl)c1,,21.3%
Clc1cccc(Cl)c1Cl,,-11.6%
C[C@H](CCC(=O)O)[C@H]1CC[C@@H]2[C@H]3CC[C@H]4C[C@H](O)CC[C@@]4(C)[C@@H]3CC[C@@]21C,,-8.67% [at 11.5 µM]
